# Reference: PMC4053984, “DNA binding specificities of the long zinc-finger recombination protein PRDM9”
# Target: PRDM9Cst (Mus musculus (CAST/EiJ))
# Experiment: competition EMSA; competition against biotin-labeled 75-bp Hlx1 B6 oligo; 10 mM Tris pH 7.5, 50 mM KCl, 1 mM DTT, 50 ng/ul poly(dI/dC), 0.05% NP-40, crude E. coli extract 3 ul in 20 ul; 1 h with unlabeled competitor, then 4 h with biotin-labeled 75-bp Hlx1; temperature not stated; high values mean tight binding
# Conditions: tags: N-terminal His tag (pBAD/HisB); dsDNA, one strand shown
# Chain of PRDM9Cst (Mus musculus (CAST/EiJ)) (chain, as listed by the source): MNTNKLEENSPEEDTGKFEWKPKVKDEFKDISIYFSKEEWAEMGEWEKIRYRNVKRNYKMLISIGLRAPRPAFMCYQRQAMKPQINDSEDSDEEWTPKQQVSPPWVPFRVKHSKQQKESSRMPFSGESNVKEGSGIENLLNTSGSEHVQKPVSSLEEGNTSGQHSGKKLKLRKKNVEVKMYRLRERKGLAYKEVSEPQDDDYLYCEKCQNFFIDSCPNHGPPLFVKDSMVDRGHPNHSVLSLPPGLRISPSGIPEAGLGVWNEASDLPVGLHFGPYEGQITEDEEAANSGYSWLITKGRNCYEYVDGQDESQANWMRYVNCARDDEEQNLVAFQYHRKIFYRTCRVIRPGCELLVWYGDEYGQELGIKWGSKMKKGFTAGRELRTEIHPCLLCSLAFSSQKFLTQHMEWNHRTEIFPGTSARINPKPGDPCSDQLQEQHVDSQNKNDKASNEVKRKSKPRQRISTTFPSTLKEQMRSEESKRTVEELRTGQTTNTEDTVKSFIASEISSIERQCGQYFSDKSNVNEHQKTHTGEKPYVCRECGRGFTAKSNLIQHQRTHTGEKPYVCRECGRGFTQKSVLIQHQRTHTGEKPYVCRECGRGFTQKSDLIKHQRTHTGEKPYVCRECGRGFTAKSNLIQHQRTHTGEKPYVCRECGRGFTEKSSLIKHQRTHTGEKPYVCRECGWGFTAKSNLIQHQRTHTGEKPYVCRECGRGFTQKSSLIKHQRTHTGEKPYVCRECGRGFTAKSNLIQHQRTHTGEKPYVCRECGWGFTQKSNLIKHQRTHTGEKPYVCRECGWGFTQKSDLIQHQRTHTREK
row,Sequence,binding signal
1,ATAGTGTGCAGACTAGGACCCTGCCCTTTCTTT,"0 Bmut (0 = wild type, -1 = scrambled)"
2,ATAGTGTGCAGACTTGGACCCTGCCCGTTCTTT,"0.1 Bmut (0 = wild type, -1 = scrambled)"
3,ATAGTGTGCAGACTTGGACCCCGCCCTTTCTTT,"-0.1 Bmut (0 = wild type, -1 = scrambled)"
4,ATGGTGTGCAGACTTGGACCCTGCCCTTTCTTT,"0 Bmut (0 = wild type, -1 = scrambled)"
5,ATAGTGTGCAGACTTGGACCTTGCCCTTTCTTT,"0.06 Bmut (0 = wild type, -1 = scrambled)"
6,ATAGTGTGCAGACTTGGACCCTGCCCTTACTTT,"-0.1 Bmut (0 = wild type, -1 = scrambled)"
7,ATAGTGTGCAGACCTGGACCCTGCCCTTTCTTT,"0 Bmut (0 = wild type, -1 = scrambled)"
8,ATAGTCTGCAGACTTGGACCCTGCCCTTTCTTT,"0.1 Bmut (0 = wild type, -1 = scrambled)"
9,ATAGTGTGCACACTTGGACCCTGCCCTTTCTTT,"-0.2 Bmut (0 = wild type, -1 = scrambled)"
10,ATAGTGTGCAGACTTGGGCCCTGCCCTTTCTTT,"0.3 Bmut (0 = wild type, -1 = scrambled)"
11,ATAGTATGCAGACTTGGACCCTGCCCTTTCTTT,"0 Bmut (0 = wild type, -1 = scrambled)"
12,ATAGTGTGGAGACTTGGACCCTGCCCTTTCTTT,"0.1 Bmut (0 = wild type, -1 = scrambled)"
13,ATAGTGTGCAGACTTGGACCCTGCCCTTTCATT,"0.08 Bmut (0 = wild type, -1 = scrambled)"
14,GTAGTGTGCAGACTTGGACCCTGCCCTTTCTTT,"0 Bmut (0 = wild type, -1 = scrambled)"
15,ATAGTGAGCAGACTTGGACCCTGCCCTTTCTTT,"-0.3 Bmut (0 = wild type, -1 = scrambled)"
16,ATAGTGTGCAGACTTGGACCCTGCCCTTTCTTA,"0.13 Bmut (0 = wild type, -1 = scrambled)"
17,ATAGAGTGCAGACTTGGACCCTGCCCTTTCTTT,"0 Bmut (0 = wild type, -1 = scrambled)"
18,ATATTGTGCAGACTTGGACCCTGCCCTTTCTTT,"0.3 Bmut (0 = wild type, -1 = scrambled)"
19,ATAGTGTGCAGACTTGGACCCTGCCATTTCTTT,"-0.1 Bmut (0 = wild type, -1 = scrambled)"
20,ATAGTGTGCAGACTTGAACCCTGCCCTTTCTTT,"0.2 Bmut (0 = wild type, -1 = scrambled)"
21,ATAGTGTGCAGACTTGGACCCTGCCCTTTCCTT,"0.12 Bmut (0 = wild type, -1 = scrambled)"
22,ATCGTGTGCAGACTTGGACCCTGCCCTTTCTTT,"-0.1 Bmut (0 = wild type, -1 = scrambled)"
23,AGAGTGTGCAGACTTGGACCCTGCCCTTTCTTT,"-0.8 Bmut (0 = wild type, -1 = scrambled)"
24,ATAGTGTGCAGACTTGGCCCCTGCCCTTTCTTT,"-0.9 Bmut (0 = wild type, -1 = scrambled)"
25,ATAGTGTGCAGACGTGGACCCTGCCCTTTCTTT,"-0.4 Bmut (0 = wild type, -1 = scrambled)"
26,ATAGTGTGCAGACTTGGACCCTGCCCTTTCTTG,"0.09 Bmut (0 = wild type, -1 = scrambled)"
27,ATAGTGTGCAGACTTGGACCCTGTCCTTTCTTT,"0.02 Bmut (0 = wild type, -1 = scrambled)"
28,ATAGTGTGCAGACTTGGACCCTGCCCTTTCTAT,"0.15 Bmut (0 = wild type, -1 = scrambled)"
29,ATAGTGTGCAGACTTGGACCATGCCCTTTCTTT,"0.07 Bmut (0 = wild type, -1 = scrambled)"
30,ATAGTGTGCAGACTTGGACTCTGCCCTTTCTTT,"0.01 Bmut (0 = wild type, -1 = scrambled)"
